HSF-1 act – increases HSF-1 driven luciferase reporter signal | NIH3T3-HGL HSF-1 luciferase reporter, MG132, 8 h; 100% = twice DMSO control signal | activation, % at 9 µM | actives 1.7% (n = 300,000);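 active = mean replicate activation of at least 50% with a set share of replicates each reaching 50%; inconclusive = only one of those two conditions met; inactive = mean below 50% and too few replicates reaching it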;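 also: 0% = median of the neutral control wells and 100% = twice that signal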
Wnt act – activates Wnt/beta-catenin signaling in a reporter cell assay; activation, % at 9.35 µM; actives 1.2% (n = 300,000); activator, plate reader; in the data active = activation above about 30%, passing the limit was not always enough; inconclusive = no clear call, values can overlap the other calls;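 also: 0% = neutral control wells and 100% = positive control wells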
esBAF inh – blocks esBAF chromatin remodeling in mouse ES cells | reporter increase, % at 12.5 µM | actives 2% (n = 350,000) | Bmi1-luciferase knock-in reporter, 24 h; 100% = twice the neutral-well signal; in the data active = activation above about 40%; inconclusive = no clear call, values can overlap the other calls;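 also: 0% = median of the plate's neutral control wells and 100% = double that signal; a rise in the Bmi1 reporter signal indicates esBAF inhibition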
HSF1 inh – HSF1 inhibition; activity change, negative = inhibition, % at 7.5 µM (by protocol); NIH3T3-HGL HSE-luciferase, MG132-induced, luminescence 8 h; active compounds read low; AID 2098; actives 0.77% (n = 300,000);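 active = more than half of replicate wells show activity change below -50%, luminescence cut by over half; inconclusive = some wells, but at most half, below -50%; inactive = no replicate well below -50%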;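 also: luciferase reports HSF-1 transcriptional activity via heat shock element; 0% = median of DMSO wells and -100% = zero luminescence signal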
MITF act – MITF TRPM1 promoter activation in melanoma cells. SK-MEL-5 TRPM1-promoter luciferase, 24 h; % of positive control, neutral wells = 0. activation, % at 12.5 µM. actives 0.75% (n = 300,000). AID 588334;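 active = mean activation of at least 80% with every replicate also reaching 80%; inconclusive = mean reaches 80% but some replicate falls short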;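 also: 0% = neutral control wells and 100% = parthenolide positive control wells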
Active calls of the source: *; ? = inconclusive; . = no result given. Hits are enriched below; roughly 3.9% of the tested compounds scored in any of these assays.

SMILES	HSF-1 act	Wnt act	esBAF inh	HSF1 inh	MITF act
O=C(COC(=O)c1cncc(Br)c1)NCc1ccccc1	53*	-1	.	14	-4
Cc1cccc(/C=N/N2CCN(c3ccccc3)CC2)c1	28	20	35	4	100*
CC=Cc1ccc2n(c1=O)C[C@@H]1[C@@H](CO)[C@H](C(=O)NCCc3ccncc3)[C@H]2N1Cc1ccncc1 (mixture of isomers)	.	.	-3	.	.
Cc1ccc(OCC(=O)Nc2c[nH]c(=O)[nH]c2=O)cc1C	-64	-4	.	-52*	11
O=C(Cn1cnc2ccccc21)c1ccccc1	-8	0	9	-1	.
C=CCOc1ccc(-c2nc3c(c(=O)[nH]c(=O)n3Cc3ccccc3)n2CCCOC)cc1	63*	-6	3	19	9
Cc1cc(SCC(=O)N/N=C/c2ccc(O)c(O)c2)nc2ccccc12	5	-2	-17	3	-19
N#Cc1ccc(OCC(=O)N2CCc3ccccc32)cc1	.	-4	45*	.	72
N#CCC(=O)Nc1ccc(C(=O)OCC(=O)NC(=O)Nc2ccc3c(c2)OCCO3)cc1	.	29	61*	.	58
O=C(C[C@@H]1CC[C@H]2[C@@H](COC[C@H](O)CN2C(=O)c2ccncc2)O1)NCc1ccc(-c2ccccc2)cc1	.	.	-1	.	.
N/C(=N\OC(=O)C(c1ccccc1)c1ccccc1)c1cccnc1	-1	-2	.	4	4
COCC(=O)N[C@@H]1C=C[C@@H](CC(=O)NCc2ccc(Cl)cc2)O[C@H]1CO	.	.	-2	.	.
COC(=O)c1ccsc1NC(=O)CCc1ccccc1	67*	18	48*	32	34
Cc1cccc(NC(=O)N2CCCCCC2)c1	2	6	43*	9	33
CCCN1C[C@H](C)[C@H](OC)CN(C)C(=O)c2ccc(NS(C)(=O)=O)cc2OC[C@@H]1C	.	.	-3	.	.
Cc1ccc(S(=O)(=O)N(C)C[C@H]2OCc3cn(nn3)CCCC(=O)N([C@H](C)CO)C[C@H]2C)cc1	.	.	2	.	.
CCCNC(=O)C[C@H]1CC[C@H]2[C@H](COc3ccc(NC(=O)c4cccc(Cl)c4)cc3C(=O)N2C)O1	.	.	4	.	.
O=C(COC(=O)c1n[nH]c2ccccc12)Nc1ccccc1F	.	19	123*	.	10
C/C=C/c1ccc2c(c1)O[C@H](CN(C)C(=O)Nc1cc(F)ccc1F)[C@@H](C)CN([C@@H](C)CO)S2(=O)=O	.	.	-4	.	.
CO[C@@H](CN(C)S(=O)(=O)c1ccccc1)[C@@H](C)CN(C(=O)Nc1ccccc1F)[C@@H](C)CO	.	.	2	.	.
COc1ccc(NC(=O)CSc2nccn2Cc2ccco2)cc1	36	36*	36	25	57
COC(=O)Nc1ccc(S(=O)(=O)Nc2cccc3ccccc23)cc1	68*	.	-12	33	-19
C[C@@H]1CN([C@@H](C)CO)C(=O)c2cc(NS(=O)(=O)c3ccccc3)ccc2O[C@@H](C)CCCCO[C@@H]1CN(C)CC1CCCCC1	.	.	-1	.	.
N#C/C(=N\Nc1ccc(Cl)c(Cl)c1)C(=O)C1CC1	29	39*	.	3	.
Nc1ccc(Cc2nc3c(ccc4ccccc43)[nH]2)cc1	40	13	87*	20	43
SMILES	HSF-1 act	Wnt act	esBAF inh	HSF1 inh	MITF act
CN1C=CC=C/C1=C1/N=C(c2ccccc2)OC1=O	14	-2	-2	-2	-2
C/C(=C\C(=O)c1ccccc1)NCc1ccc(F)cc1	65*	0	30	27	22
COc1ccc(NC(=O)Nc2ccc3c(c2)C(=O)N([C@@H](C)CO)C[C@@H](C)[C@H](CN(C)C(=O)Nc2cccc4ccccc24)O3)cc1	.	.	9	.	.
COc1ccc2cc(C(=O)N3CCc4ccccc43)[nH]c2c1	52*	46*	31	44	39
O=C(Nc1ccc2c(c1)OCCO2)C(=S)NCc1ccccc1	68*	-2	.	45	9
O=C(COc1ccc(F)cc1)c1ccc2c(c1)CCCC2	78*	.	42*	47	?
C[C@H]1CN([C@@H](C)CO)C(=O)c2cc(C#CCC3CCCC3)cnc2O[C@H]1CN(C)C(=O)CN(C)C	.	.	2	.	.
CCCc1cn(CC[C@@H]2CC[C@H](NC(=O)CCN3CCCCC3)[C@@H](CO)O2)nn1	.	.	3	.	.
COCC(=O)Nc1ccc2c(c1)OC[C@@H](C)NC[C@@H](C)[C@H](OC)CN(C)C2=O	.	.	4	.	.
CCOC(=O)c1sc(NC(=O)c2cncc(Br)c2)nc1C	26	22	.	2	.
Cc1ccc(NC(=O)c2ccc(CSc3nnnn3C)cc2)cc1	33	.	30	10	97*
CN1[C@@H]2c3ccc(-c4ccncc4)c(=O)n3C[C@H]1[C@H](CO)[C@H]2C(=O)NC1CCCCC1	.	.	-3	.	.
C[C@@H]1CN([C@@H](C)CO)C(=O)c2cc(NS(=O)(=O)c3ccc(Cl)cc3)ccc2O[C@@H](C)CCCCO[C@H]1CN(C)C(=O)C1CCCCC1	.	.	8	.	.
Fc1ccccc1CSc1ncnc2c1ncn2C1CCCO1 (stereo unspecified)	.	0	69*	.	59
NC(=O)c1ccccc1N/C=C/C(=O)c1ccc(Cl)cc1	45	1	.	33	18
CO[C@H]1CN(C)C(=O)c2cc(NC(=O)NC3CCCCC3)ccc2OC[C@@H](C)N(C)C[C@H]1C	.	.	1	.	.
Cc1ccc(S(=O)(=O)Nc2cc3c4c(c2)CCN4C(=O)CC3)cc1	58*	0	.	35	7
Clc1ccc(-c2csc(N/N=C/c3ccco3)n2)cc1	17	14	.	8	37
Cc1ccccc1N(C(=O)c1csnn1)C(C(=O)NC(C)(C)C)c1ccncc1 (stereo unspecified)	93*	-1	1	74	-3
COc1ccc(C(=O)NC(=S)NCCO)cc1Br	-74	2	13	-68*	20
O=C(c1ccc2c3n(nc2c1)-c1ccccc1CO3)N1CCCCC1	-2	20	5	2	20
O=C(O)/C=C\C(=O)Nc1ccccc1C#Cc1ccc(Br)cc1	56*	.	11	14	25
CCOc1ccc(NC(=O)c2ccc(F)cc2F)cc1	46	41*	24	27	93*
c1ccc(-c2nccc3ccccc23)cc1	12	2	.	-6	-14
N#C[C@@H]1[C@H](c2ccc(C#Cc3ccccc3F)cc2)[C@H](CO)N1C(=O)C1CCOCC1	.	.	31	.	.
COC(=O)[C@H](Cc1ccccc1)NC(=O)c1cc(COc2c(F)cccc2F)on1	31	18	52*	8	46
CCC(C)[C@H](N)c1nnc(SCC(=O)Nc2cccc(Cl)c2)o1 (stereo partly specified)	108*	1	-6	72	.
CC(C)CNC(=O)c1cc(-c2ccc3c(c2)OCO3)on1	7	35*	3	24	.
COc1ccc(C(=O)Nc2ccc3c(c2)OCCO3)c(OC)c1	.	55*	0	.	.
COc1ccc(-c2cc(C(=O)Nc3cc(Cl)ccc3O)no2)cc1	8	14	?	2	113*

Screening data as filed in PubChem BioAssay.
